From ChEMBL document CHEMBL2218924, “A broad activity screen in support of a chemogenomic map for kinase signalling research and drug discovery” (Biochem J, 2013)

Columns and labels:
[1] = target: T1, Muscle, skeletal receptor tyrosine-protein kinase (Homo sapiens) (UniProt O15146); settings: at 1 µM
T1 sequence (whole entry): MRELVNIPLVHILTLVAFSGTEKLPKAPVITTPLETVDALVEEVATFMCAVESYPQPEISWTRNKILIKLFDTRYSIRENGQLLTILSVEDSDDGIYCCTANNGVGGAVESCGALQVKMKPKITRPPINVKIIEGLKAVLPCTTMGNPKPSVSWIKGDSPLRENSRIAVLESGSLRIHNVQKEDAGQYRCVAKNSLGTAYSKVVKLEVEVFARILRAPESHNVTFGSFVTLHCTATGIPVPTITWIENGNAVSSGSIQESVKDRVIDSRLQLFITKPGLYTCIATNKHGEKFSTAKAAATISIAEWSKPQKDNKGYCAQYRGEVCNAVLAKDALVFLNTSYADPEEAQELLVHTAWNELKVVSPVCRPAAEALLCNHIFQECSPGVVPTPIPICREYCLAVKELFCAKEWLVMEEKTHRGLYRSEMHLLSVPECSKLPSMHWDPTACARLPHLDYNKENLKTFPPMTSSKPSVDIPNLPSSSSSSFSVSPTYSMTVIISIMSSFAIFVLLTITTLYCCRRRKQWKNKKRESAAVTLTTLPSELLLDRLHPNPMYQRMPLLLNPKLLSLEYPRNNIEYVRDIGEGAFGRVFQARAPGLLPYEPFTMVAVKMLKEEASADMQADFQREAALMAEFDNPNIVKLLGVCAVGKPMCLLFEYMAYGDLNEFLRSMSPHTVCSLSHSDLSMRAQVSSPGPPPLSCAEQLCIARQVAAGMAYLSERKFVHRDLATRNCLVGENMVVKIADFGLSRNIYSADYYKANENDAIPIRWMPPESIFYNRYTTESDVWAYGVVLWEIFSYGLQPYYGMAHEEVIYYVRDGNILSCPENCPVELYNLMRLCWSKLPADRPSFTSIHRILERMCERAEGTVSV

[2] = target: T1, Muscle, skeletal receptor tyrosine-protein kinase (Homo sapiens); settings: at 10 µM
[3] = target: T2, Serine/threonine-protein kinase Nek11 (Homo sapiens) (UniProt Q8NG66); settings: at 1 µM
T2 sequence (whole entry): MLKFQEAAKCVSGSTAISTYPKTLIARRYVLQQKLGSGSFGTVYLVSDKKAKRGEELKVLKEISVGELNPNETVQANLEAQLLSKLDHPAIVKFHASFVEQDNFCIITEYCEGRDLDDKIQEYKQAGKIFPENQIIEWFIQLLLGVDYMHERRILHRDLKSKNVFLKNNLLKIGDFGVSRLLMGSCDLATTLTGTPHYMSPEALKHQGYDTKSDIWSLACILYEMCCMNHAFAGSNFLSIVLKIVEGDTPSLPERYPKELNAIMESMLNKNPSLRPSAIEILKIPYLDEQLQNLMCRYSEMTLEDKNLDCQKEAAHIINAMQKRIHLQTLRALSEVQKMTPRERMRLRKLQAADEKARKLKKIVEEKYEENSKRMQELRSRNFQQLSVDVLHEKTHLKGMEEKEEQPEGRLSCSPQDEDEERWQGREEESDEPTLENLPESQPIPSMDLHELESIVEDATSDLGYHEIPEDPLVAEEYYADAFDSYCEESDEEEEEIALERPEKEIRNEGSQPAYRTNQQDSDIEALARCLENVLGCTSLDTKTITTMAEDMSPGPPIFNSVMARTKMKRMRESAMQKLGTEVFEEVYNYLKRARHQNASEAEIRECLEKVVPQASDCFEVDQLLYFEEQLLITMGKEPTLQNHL

[4] = target: T2, Serine/threonine-protein kinase Nek11 (Homo sapiens); settings: at 10 µM
[5] = target: T3, Serine/threonine-protein kinase Nek3 (Homo sapiens) (UniProt P51956); settings: at 1 µM
T3 sequence (whole entry): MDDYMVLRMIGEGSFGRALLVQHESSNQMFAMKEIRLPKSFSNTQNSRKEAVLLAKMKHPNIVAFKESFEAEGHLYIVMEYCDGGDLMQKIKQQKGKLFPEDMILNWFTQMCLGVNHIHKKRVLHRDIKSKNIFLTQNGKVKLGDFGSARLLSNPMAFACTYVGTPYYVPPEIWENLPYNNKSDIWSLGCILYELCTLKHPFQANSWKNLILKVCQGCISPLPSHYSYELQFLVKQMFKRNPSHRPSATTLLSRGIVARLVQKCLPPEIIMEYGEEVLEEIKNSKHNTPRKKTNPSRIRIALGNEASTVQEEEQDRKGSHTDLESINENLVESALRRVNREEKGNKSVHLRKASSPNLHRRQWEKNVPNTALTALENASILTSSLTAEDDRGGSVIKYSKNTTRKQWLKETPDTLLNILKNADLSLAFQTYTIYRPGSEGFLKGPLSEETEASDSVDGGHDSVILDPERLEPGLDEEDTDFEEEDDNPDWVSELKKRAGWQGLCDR

[6] = target: T3, Serine/threonine-protein kinase Nek3 (Homo sapiens); settings: at 10 µM
[7] = target: Serine/threonine-protein kinase tousled-like 2 (Homo sapiens) (UniProt Q86UE8); settings: at 1 µM
[8] = target: Serine/threonine-protein kinase tousled-like 2 (Homo sapiens) (UniProt Q86UE8); settings: at 10 µM
[9] = target: T4, Serine/threonine-protein kinase Nek2 (Homo sapiens) (UniProt P51955); settings: at 1 µM
T4 sequence (whole entry): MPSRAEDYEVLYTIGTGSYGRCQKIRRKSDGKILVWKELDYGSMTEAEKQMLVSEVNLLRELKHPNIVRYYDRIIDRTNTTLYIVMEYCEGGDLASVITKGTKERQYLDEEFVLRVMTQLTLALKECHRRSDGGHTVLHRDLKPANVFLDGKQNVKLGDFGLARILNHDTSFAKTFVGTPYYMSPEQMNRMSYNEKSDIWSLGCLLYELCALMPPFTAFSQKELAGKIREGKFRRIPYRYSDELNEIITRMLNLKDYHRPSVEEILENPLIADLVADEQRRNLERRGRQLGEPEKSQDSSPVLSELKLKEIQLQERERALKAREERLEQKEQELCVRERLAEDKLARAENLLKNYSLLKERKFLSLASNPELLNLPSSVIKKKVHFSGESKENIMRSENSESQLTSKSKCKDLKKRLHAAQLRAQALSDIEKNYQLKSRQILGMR

[10] = target: T4, Serine/threonine-protein kinase Nek2 (Homo sapiens); settings: at 10 µM

Chain of Serine/threonine-protein kinase tousled-like 2 (Homo sapiens) (Q86UE8 whole entry, looked up): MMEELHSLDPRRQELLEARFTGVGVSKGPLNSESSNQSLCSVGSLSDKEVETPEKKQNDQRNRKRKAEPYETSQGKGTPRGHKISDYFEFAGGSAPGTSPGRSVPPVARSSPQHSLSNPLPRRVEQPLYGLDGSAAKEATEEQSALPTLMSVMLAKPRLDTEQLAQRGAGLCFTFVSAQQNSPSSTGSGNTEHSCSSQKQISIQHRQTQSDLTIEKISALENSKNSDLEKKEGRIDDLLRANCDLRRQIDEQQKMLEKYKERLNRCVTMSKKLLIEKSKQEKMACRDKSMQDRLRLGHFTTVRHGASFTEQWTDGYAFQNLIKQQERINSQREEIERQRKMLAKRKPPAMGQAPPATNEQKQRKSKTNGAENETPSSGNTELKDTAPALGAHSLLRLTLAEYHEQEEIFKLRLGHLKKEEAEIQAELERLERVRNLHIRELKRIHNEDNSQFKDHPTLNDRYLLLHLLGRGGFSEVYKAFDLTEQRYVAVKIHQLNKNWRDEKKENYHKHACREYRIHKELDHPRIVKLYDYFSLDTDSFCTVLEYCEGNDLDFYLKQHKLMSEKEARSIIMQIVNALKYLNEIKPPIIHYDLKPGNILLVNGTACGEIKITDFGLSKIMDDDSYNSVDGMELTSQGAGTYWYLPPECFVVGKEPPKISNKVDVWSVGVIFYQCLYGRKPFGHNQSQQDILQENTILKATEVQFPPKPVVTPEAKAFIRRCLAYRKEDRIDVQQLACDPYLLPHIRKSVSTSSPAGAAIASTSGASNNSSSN

Structure (SMILES)	residual activity [1]	residual activity [2]	residual activity [3]	residual activity [4]	residual activity [5]	residual activity [6]	residual activity [7]	residual activity [8]	residual activity [9]	residual activity [10]
c1ccc(-c2cnc(Nc3ccc(OCCN4CCCC4)cc3)s2)cc1	4%	0%	81%	76%	115%	76%	105%	81%	–	–
COc1ccc2c(c1)c(C1=C(c3c[nH]c4ccccc34)C(=O)NC1=O)cn2CCCN(C)C	96%	65%	50%	48%	–	–	21%	2%	76%	–
NCCNc1ncc(C(N)=O)c(Nc2cccc(C(F)(F)F)c2)n1	107%	75%	71%	80%	106%	78%	–	–	–	–
O=C1Nc2ccc(Cl)cc2/C1=C/c1cc(Cl)c(O)c(Cl)c1	81%	23%	52%	65%	115%	84%	–	87%	88%	89%
CCCC(=O)Oc1ccc2[nH]c(C(=O)c3cc4ccccc4[nH]3)cc2c1	95%	76%	75%	89%	98%	79%	100%	90%	71%	103%
CCN(CC)CCNC(=O)c1c(C)[nH]c(/C=C2\C(=O)Nc3ccc(Cl)cc32)c1C	3%	0%	80%	31%	–	–	69%	14%	67%	18%
CCCCc1c(-c2ccc(O)cc2)[nH]c2nccnc12	81%	62%	80%	88%	88%	79%	91%	80%	–	–
COc1ccc(Cl)cc1NC(=O)Nc1cc(C)nc2ccccc12	97%	71%	79%	93%	–	–	97%	95%	78%	86%
CSc1nc(-c2ccc(F)cc2)c(-c2ccnc(NC(C)c3ccccc3)c2)[nH]1 (centres undefined)	98%	81%	83%	54%	95%	90%	–	–	99%	102%
CCN1/C(=C/C(C)=O)Sc2ccc(OC)cc21	82%	75%	49%	60%	–	–	–	–	–	–
O=C1Cc2c([nH]c3ccc([N+](=O)[O-])cc23)-c2ccccc2N1	70%	72%	74%	79%	–	–	–	–	–	–
Cn1sc(=O)n(Cc2ccccc2)c1=O	73%	86%	43%	62%	83%	97%	84%	80%	95%	87%
Cn1c2ccccc2c2c3c(c4c5ccccc5n(CCC#N)c4c21)CNC3=O	32%	37%	49%	60%	100%	–	–	–	76%	82%
CCCCc1c(-c2ccc(OC)cc2)[nH]c2nccnc12	88%	87%	80%	81%	87%	–	87%	86%	–	83%
CN(C)S(=O)(=O)c1ccc2c(c1)/C(=C/c1cc3c([nH]1)CCCC3)C(=O)N2	53%	47%	47%	63%	88%	94%	98%	95%	97%	100%
CC(C)c1nn(-c2c(Cl)cccc2Cl)c2nc(Cc3ccc(OCCO)cc3)[nH]c(=O)c12	96%	87%	63%	70%	86%	89%	80%	37%	90%	87%
O=c1cc(N2CCOCC2)oc2c1ccc1ccccc12	100%	87%	98%	75%	–	79%	101%	92%	79%	84%
O=C(CCCc1ccc(-c2ccccc2F)cc1)Nc1ccc(O)cc1	96%	84%	67%	60%	89%	103%	103%	95%	–	106%
O=C(c1cc2cc(O)ccc2[nH]1)c1cc2cc(O)ccc2[nH]1	43%	4%	54%	38%	111%	72%	81%	32%	77%	73%
CC(C)(C)n1nc(Cc2cccc3ccccc23)c2c(N)ncnc21	121%	76%	91%	82%	108%	105%	104%	97%	78%	97%
O=C1Nc2ccccc2/C1=C\c1c(Cl)[nH]c2ccccc12	78%	70%	64%	29%	82%	–	–	76%	–	77%
O=S(=O)(NCCNC/C=C/c1ccc(Br)cc1)c1cccc2cnccc12	81%	76%	69%	69%	–	–	–	–	–	–
Nc1n[nH]c2nc3ccccc3nc12	76%	87%	70%	80%	80%	83%	91%	81%	115%	81%
O=C(NC(NC(=S)Nc1ccc(F)c([N+](=O)[O-])c1)C(Cl)(Cl)Cl)C(c1ccccc1)c1ccccc1 (centres undefined)	85%	98%	86%	49%	94%	89%	99%	94%	90%	88%
